Hit rate of the full screen: of about 48,000 compounds, about 13,000 (27%) showed an effect of 50% or more. Some of the results follow.
system: Wolbachia pipientis; experiment: Anti-Wolbachia Cell-Based Screen; type: functional; design: scale not given: in the data most compounds retested in dose-response had high values; settings: 5 µM

| Structure (SMILES) | Percent Effect [%] |
| --- | --- |
| CN(CCC(F)(F)F)C(=O)C1CCCN1C(=O)OC(C)(C)C (stereo unspecified) | 12.15 |
| CCN(CC)CC[C@H]1CN(C(=O)C(C)(C)C)CC[C@H]1CC(=O)O | -8.739 |
| COc1cccc(OCC(=O)N2CCC3(CC2)[C@H](O)C[C@@H]3OC)c1 | 6.956 |
| CC(C)c1cc(NCC2(N3CCOCC3)CCCCC2)ncn1 | -13.37 |
| CCOC(=O)c1nc(CN2CCN(C(=O)NC3CCCCC3)CC2)cs1 | 0.1108 |
| Cc1noc(C2CCN(C(=O)c3ccc(NC4CC4)nc3)CC2)n1 | -4.487 |
| CS(=O)(=O)NC1CCCN(C(=O)Nc2cccnc2N2CCCC2)C1 (stereo unspecified) | 111.1 |
| O=C(NCCNc1ncccn1)NCCc1c(F)cccc1F | 4.613 |
| CC1CN=C(N2CCN(C(=O)Nc3nc(-c4ccccc4)ns3)CC2)S1 (stereo unspecified) | -2.569 |
| Cc1cnccc1CN1CCN(C)C2(CCC(=O)N(CC3CC3)CC2)C1 (stereo unspecified) | -0.1133 |
| CCC1(CO)CCCN(C(=O)c2cc(COc3ccccc3F)[nH]n2)C1 (stereo unspecified) | 110.4 |
| CCN(CC)CCn1ccnc1-c1cccc(C#N)c1 | 11.68 |
| CN1CCCCC1CCC(=O)NCCSc1cnn[nH]1 (stereo unspecified) | -30.14 |
| COCC1CN(C(=O)c2ccco2)Cc2cn(C)nc21.O=C(O)C(F)(F)F (stereo unspecified) | -0.009633 |
| Cc1nn2c(N3CCCC(C#N)C3)cc(-c3ccccc3)nc2c1C (stereo unspecified) | -8.58 |
| Cl.Cl.O=C(NCc1cncc2c1CCN(CC1CCOC1)C2)c1ccco1 (stereo unspecified) | 105 |
| COc1cccc2c1OCC(C(=O)NCCc1nc3c(s1)CCC3)C2 (stereo unspecified) | 3.483 |
| COC(=O)C(NC(=O)C(C)C)c1cc(F)ccc1F (stereo unspecified) | -7.207 |
| O=S(=O)(Nc1cnn(C2CCOCC2)c1)c1ccc2c(c1)CCO2 | -1.173 |
| Cc1nn(C)cc1C(=O)N1CCCC(n2nnc3cc(F)ccc32)C1 (stereo unspecified) | 70.61 |
| CC(CNC(=O)c1cccc(-n2cccn2)c1)Cn1ccnc1 (stereo unspecified) | -7.057 |
| COc1ccc(NC(=O)Cn2nc(C)c(C)cc2=O)cc1Cl | -5.001 |
| CCCOCCN1CCC2(CC1)CC(c1ccccc1)C(=O)N2C (stereo unspecified) | 4.457 |
| Cc1cc2c(o1)CC(C)(C)CC2NC(=O)CNC(=O)C1CC1 (stereo unspecified) | 15.35 |

| Structure (SMILES) | Percent Effect [%] |
| --- | --- |
| O=C(O)C(F)(F)F.O=C(c1ccoc1)N1CCO[C@]2(CCC[C@@H]2COCc2cccnc2)C1 | -7.34 |
| Cc1nnc(NC(=O)NCc2ccnc(N(C)C)c2)s1 | 99.1 |
| O=C(NCc1cccs1)[C@]12COC[C@H]1CN(c1ncccn1)C2.O=C(O)C(F)(F)F | -12.11 |
| COc1ncccc1CN1Cc2nccn2CC(Cn2cccn2)C1 (stereo unspecified) | 99.64 |
| CCC(=O)N1CCC(c2nc(O)c3c(n2)CN(C2CCCCC2)CC3)C1 (stereo unspecified) | 94.52 |
| O=C(O)C1(Cc2ccccc2Cl)CCN(c2ncccc2F)CC1 | -2.228 |
| C[C@@H]1CN(C2CCN(c3ccccc3F)CC2)CC[C@]1(C)O | -26.42 |
| CC(C)Nc1nc(-c2ccccc2)nc2c1CCN(C(=O)CC#N)CC2 | 98.77 |
| COc1ccc(C2CCN(CCCC#N)CC2)cc1 | 4.999 |
| CS(=O)(=O)N[C@@H]1CN(Cc2ccccc2)C[C@@H]2CCCO[C@@H]21 | -3.887 |
| CC(C)n1c(C2CCCN(CC(=O)NC(N)=O)C2)nc2ccccc21 (stereo unspecified) | -22.16 |
| Cc1nccn1C1CCCN(C(=O)c2ccc3c(c2)nnn3C)C1 (stereo unspecified) | -0.6055 |
| NC[C@H]1CC[C@H](C(NC(=O)c2ccccc2)c2ccccn2)CC1 (stereo partly specified) | -1.705 |
| Cc1nnn2c1COCC(CNC(=O)c1ccnnc1)C2 (stereo unspecified) | -2.264 |
| Cc1[nH]c2c(F)cccc2c1CC(=O)NCc1csc(N(C)C)n1 | -5.819 |
| Cc1nc(NCc2nccn2C)cc(C2COCCN2)n1 (stereo unspecified) | 145.4 |
| COCCNC(=O)NCC(C)c1ccccc1OC (stereo unspecified) | -10.13 |
| CC(=O)N1CCC2(CC1)c1ncc(-c3ccccc3)n1CCN2C(C)=O | 23.35 |
| Cc1nc(CN2CCc3cncnc3C2)oc1C | -4.156 |
| COc1ccc(CNCC2CC2)cc1F | 0.5807 |
| Cc1ccc(C)c(OCc2nnc(SCC3CCCN(C)C3)o2)c1 (stereo unspecified) | -6.886 |
| Cc1cc(NC(=O)Cn2ccc(-c3ccc4c(c3)OCO4)n2)n(C)n1 | 140.3 |
| NC(=O)C1CCN(C(=O)c2ccccc2OCc2ccncc2)CC1 | -0.6716 |
| CNS(=O)(=O)CCn1cc(-c2ccc(OC)c(OC)c2)nn1 | -29.27 |

| Structure (SMILES) | Percent Effect [%] |
| --- | --- |
| COCC(=O)N1C[C@H]2CCC[C@@]2(COC)C1 | 91.12 |
| COc1ncnc(N)c1CNCCOc1ccccc1Cl | -0.9521 |
| Oc1ccccc1N1CCN(c2ncnc3sc4c(c23)CCNC4)CC1 | -35.6 |
| CN(C)c1cc(C(=O)NCC2(c3cccc(F)c3)CCOCC2)ccn1 | -10.3 |
| CS(=O)(=O)N1C[C@@H]2OCC(=O)N(CC3CCC3)[C@@H]2C1 | -1.197 |
| COc1cc(N2CCC3(CCCN(Cc4ccccn4)C3)C2)ncn1.O=C(O)C(F)(F)F (stereo unspecified) | 109.9 |
| CCCN1CCN(S(=O)(=O)c2ccccc2OC)[C@H]2CS(=O)(=O)C[C@H]21 | -12.25 |
| Cc1cc(CN(C)C(=O)C2CCCN(C(N)=O)C2)no1 (stereo unspecified) | 12.67 |
| CC(C)c1noc(CCCC(=O)N2CCN(Cc3ccncc3)CC2)n1 | 9.979 |
| O=C(NCCC1CN(C2CCCC2)CCO1)c1c[nH]c(=O)[nH]c1=O (stereo unspecified) | 104.1 |
| CC1CN(C)CCN1C(=O)c1ccc(-n2cnnc2)cc1 (stereo unspecified) | -8.678 |
| CN(Cc1noc(C2CC2)n1)C1CCCN(c2cccnn2)C1 (stereo unspecified) | 100.2 |
| N#Cc1ccc(S(=O)(=O)NC(=O)C2CC2)c(C(F)(F)F)c1 | 6.344 |
| CNC(=O)C1(Cc2cc(C(C)C)no2)CCN(Cc2ccccn2)C1 (stereo unspecified) | 108.3 |
| COC(=O)C(NC(=O)C1CC1)c1cc(F)ccc1F (stereo unspecified) | 87.91 |
| CCOCC1CC2(CCN(C(=O)C3CC=CC3)CC2)CO1 (stereo unspecified) | -13.65 |
| O=C(NCC1CCN(CCc2ccccc2)C1)c1cc(Cl)c[nH]1 (stereo unspecified) | 98.65 |
| CCOCC1CCN(C(=O)Nc2ccc(-c3csnn3)cc2)C1 (stereo unspecified) | -10.06 |
| CCn1nc(C)c(NC(=O)c2cc(NC(=O)C(C)C)n(C)n2)c1C | 2.528 |
| COCCN1CCC(CNC(=O)C2(c3ccccc3)CCC2)C1 (stereo unspecified) | 100.1 |
| CNC(=O)[C@H]1CC[C@@H]2[C@@H](CCN2C(=O)N(C)C)O1 | -9.576 |
| CCCS(=O)(=O)N1CCOC2(COCCN(C(C)=O)C2)C1 (stereo unspecified) | -8.657 |
| Cc1ccc(-c2nnc(CN3CCOCC(CO)C3)o2)n1C (stereo unspecified) | -20.97 |
| CCOc1cc(CN(C)CCOC)ccc1OC(F)F | 9.652 |

| Structure (SMILES) | Percent Effect [%] |
| --- | --- |
| CN(C)C(=O)CN1C[C@@H]2CC[C@H](C1)N(Cc1ccc(Cl)cc1Cl)C2 | -35.05 |
| O=C(O)C(F)(F)F.O=C(c1cnccn1)N1CCCC2(CCN(Cc3ccsc3)C2)C1 (stereo unspecified) | 100.1 |
| Cc1ccnn1CCC(=O)N1CCOC(CCc2ccccc2)C1 (stereo unspecified) | -2.997 |
| CC(C)N1[C@@H](C(=O)NCC2CC2)C[C@@H]2CN(Cc3ccco3)C[C@@H]21 | 96.03 |
| Cc1ccc(CN(CCN(C)C)Cc2nc3ccccc3[nH]2)s1 | -0.2455 |
| COc1ccc(N2CCN(C(=O)CCCc3cn[nH]c3)CC2=O)cc1 | -15.55 |
| O=C(Nc1ncn(Cc2cccc(Br)c2)n1)C1CCC1 | 6.264 |
| CCCN(CCc1ccccn1)C(=O)CCc1cnn(C)c1 | 95.46 |
| Cc1csc(CCCNC(=O)[C@H]2CNC[C@@H](C(=O)N3CCCC3)C2)n1 | 5.026 |
| Cc1ccc2nc(CN3CCN(C4CCCC4)C(=O)C3)cc(O)c2c1 | 1.578 |
| CNC(=O)C1CN(Cc2ccc(C#N)cc2F)c2ccccc2O1 (stereo unspecified) | -15.36 |
| COCC(=O)N1C[C@@H](c2cc(O)nc(C)n2)[C@H](c2ccccc2F)C1 | 108.7 |
| Fc1cccc(-n2cccn2)c1NCc1nnc(C2CC2)o1 | -10.01 |
| Cc1nc(-c2ccccc2)n(CC(=O)NC(C)C2CC2)n1 (stereo unspecified) | -16.22 |
| CC(c1nc(C2CC2)no1)N1CCN(Cc2ccc(C#N)cc2)CC1 (stereo unspecified) | 26.07 |
| Cc1cc(NCCc2nnc(N)s2)nc(-c2ccccc2)n1 | 97.75 |
| CC(NCc1ccncc1)c1ccc(N2CCN(C)CC2)c(F)c1.Cl (stereo unspecified) | 1.312 |
| Cc1nc(C(=O)N(C)C2CC(=O)N(Cc3ccccc3)C2=O)cs1 (stereo unspecified) | -12.75 |
| CCOc1ccc(CN2CC[C@@](C)(O)[C@@H](Cc3ccccc3)C2)cn1 | 4.384 |
| CCOCCCC(=O)NCc1ccc(N2CCCCC2)cc1 | 1.636 |
| CC(C)C(=O)N1CCC2(CCN2CC2CC2)C1.O=C(O)C(F)(F)F (stereo unspecified) | -2.181 |
| CCc1cc(N2CCC(NC3CCOCC3)CC2)nc(N(C)C)n1 | -0.7364 |
| Cc1cc(C)c(CNC(=O)NCCNc2ccccn2)c(=O)[nH]1 | 9.095 |
| Cc1cnc(C(C)(C)NC(=O)NCc2cccnc2OC(C)C)s1 | -10.8 |

Source: ChEMBL document CHEMBL3988442, “University of Dundee, Small-Polar-MMV Screening Library” (2021)
